# “And” between values parts separate entries of the source, which are not always exact repeats. Equal entries are not always repeated. Records with an inconclusive call do not appear. A call without a number means that no potency is given here. The source made the active and inactive calls. Calls follow the shape of the dose curve; as a rule, active = well fitted cell-killing curve with a large enough effect; inconclusive = small, poorly fitted or top-dose-only effect, or effect the other way; inactive = no such curve, though single readings can be large or run the other way.
# Experiment: Viability qHTS for spleen associated tyrosine kinase inhibitor (SYKi) drug resistant MV4-11 cells (AID 1963824); also: nearly all actives have a fitted effect of over 35% in size
# Details: SYKi-resistant MV4-11 viability, CellTiter-Glo, 72 h; series mostly up to 45 µM
# Procedure, shortened: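 CellTiter-Glo luminescence, read 10 min after reagent addition, reports viability after a 72 hr compound exposure. Cells are an MV4-11 line made resistant to SYK inhibition, seeded at 500 per well onto compound-containing plates.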
# Potency is read from the fitted curve at half-maximal effect.
row,SMILES,Potency
1,N#Cc1cc(F)cc(-c2nc(-c3ccccn3)no2)c1,inactive
2,CCCCOC(=O)NC(=O)C1c2ccccc2Oc2ccccc21,inactive
3,CCC(C)(C)C1CCc2c(sc(NC(=O)c3ccc(Br)cc3)c2C#N)C1 (stereo unspecified),inactive
4,CC1(C)Oc2ncnc(N)c2N=C1c1ccc(C2CCC(CC(=O)O)CC2)cc1 (stereo unspecified),inactive
5,C=CC(=O)N1CCN(C(=O)c2cc(-c3cc(Cl)ccc3Cl)c(Cl)cc2OC)CC1,6.51 µM (active)
6,O=C(c1ccc(Cl)c([N+](=O)[O-])c1)N1CCN(c2ccccc2F)CC1,18.4 µM (active)
7,O=C(c1ccc(F)cc1)C1CCN(CCn2c(=O)nc3n(c2=O)CCCC3)CC1,inactive
8,COC(=O)c1cc(Br)cnc1N1CCC(NC2CCCCC2)C(O)C1 (stereo unspecified),inactive
9,CN(c1ccc(NC(=O)Nc2ccccc2)cc1)S(=O)(=O)c1cnn(-c2ccc(F)cc2)c1,23.1 µM (active)
10,COC(=O)[C@H](CC1C=NC=N1)NCC12CC3CC(CC(C3)C1)C2 (stereo partly specified),inactive
11,CC#CC(=O)Nc1ccc2ncnc(Nc3cccc(Br)c3)c2c1,1.46 µM (active) and 580 nM (active)
12,O=C(NCC(O)CO)c1ccncc1Nc1ccc(I)cc1F (stereo unspecified),0.164 µM (active)
13,COc1ccc(NC(=O)N2CCc3c2ccc2ccccc32)cc1N1CCN(C)CC1,8.2 µM (active)
14,N#Cc1ccc2[nH]c(O)c(-c3ccc(CN4CCOCC4)cn3)c2c1,inactive
15,CC(C)(C(=O)c1cccnc1)c1cccnc1,inactive
16,O=S(=O)(Cc1ccccc1)Nc1ccc(-c2ccc3c(cnn3-c3ccc(F)cc3)c2)c(C(F)(F)F)c1,20.6 µM (active)
